Screening data from PubChem BioAssay.
D2 ag-1: D2 dopamine receptor (human) agonism | AID 485358 | HEK293 T-REx D2 cells, calcium flux agonist mode | activation, % at 2 µM | P14416 | hit rate 0.53% among 340,000;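 active = activation over 3 SD above normal in the single-dose calcium agonist read, cut at about 30% in these data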; note: 0% is about no effect
Target sequence (P14416 whole entry, looked up): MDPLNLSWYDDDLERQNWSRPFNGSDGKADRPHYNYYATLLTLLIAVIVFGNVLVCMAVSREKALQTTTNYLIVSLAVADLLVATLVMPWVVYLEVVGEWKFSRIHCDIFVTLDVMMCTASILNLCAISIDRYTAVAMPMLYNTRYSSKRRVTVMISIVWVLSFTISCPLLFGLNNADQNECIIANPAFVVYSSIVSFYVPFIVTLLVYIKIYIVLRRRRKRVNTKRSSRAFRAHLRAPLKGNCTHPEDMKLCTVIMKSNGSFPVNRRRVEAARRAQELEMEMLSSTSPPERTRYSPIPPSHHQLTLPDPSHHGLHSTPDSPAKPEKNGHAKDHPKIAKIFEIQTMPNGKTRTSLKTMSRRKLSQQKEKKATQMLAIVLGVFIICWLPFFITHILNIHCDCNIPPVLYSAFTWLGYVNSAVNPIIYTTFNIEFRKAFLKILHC
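HEK293 Trex D2 cells, tetracycline-induced, o/n 30 C 5% CO2; no-wash Ca dye, RT 30–90 min; 10-cycle baseline, 23 nl cpd added, kinetic Ca read 180 s; agonist hits = positive Ca response.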
D2 ag-2: activates the human D2 dopamine receptor; hit rate 0.084% among 360,000; activation, % (test concentration not listed); P14416; DiscoveRx PathHunter D2 beta-arrestin, luminescence, 90 min; 100% = 57 uM dopamine signal; AID 624465; in the data active = activation above about 40%; inconclusive = between about 15% and that limit
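DiscoveRx PathHunter D2 beta-arrestin cells (2,100/well) attached overnight, then compound-stimulated 90 min at 37 C in HBSS/10 mM HEPES/0.1% Tween-20 buffer; beta-galactosidase complementation read by luminescence after 1 h at ambient temperature. Dopamine 57 uM final (EC100) as control.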
D2 antag: D2 dopamine receptor (human) antagonism; hit rate 2% among 340,000; HEK293 TREx D2 cells, calcium flux, dopamine EC80; P14416; inhibition, % at 10 µM; in the data active = inhibition above about 30%; inactive = below that, where a call was filed; note: 0% is about no effect
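Tetracycline-induced HEK293 T-REx cells expressing D2 force-coupled to calcium signalling were dye-loaded, exposed to compound for 180 s, then challenged with an EC80 of dopamine; calcium flux was followed kinetically for a further 180 s.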
D2 PAM-1: potentiates the human D2 dopamine receptor allosterically. hit rate 0.23% among 360,000. potentiation, % (concentration not given with the values). DiscoveRx D2 beta-arrestin cells, luminescence, 90 min; 100% = 57 uM dopamine signal. P14416; in the data active = potentiation above about 50%; inconclusive = mostly about 30% to 49%
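PathHunter beta-arrestin assay in DiscoveRx D2 cells. Compounds were added with an EC20 of dopamine (50 nM final) for 90 min at 37 deg C. Luminescence was read 1 h after detection reagent, with 57 uM dopamine as the EC100 control.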
D2 PAM-2: positively modulates the human D2 dopamine receptor allosterically. P14416. HEK293 T-REx D2, calcium flux, EC20 dopamine potentiation. potentiation, % at 10 µM. hit rate 0.34% among 340,000. AID 485347;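 active = potentiation over 3 SD above the plate norm, cut at about 30% in these data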; note: 0% is about no effect
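Primary screen. Calcium kinetics in induced HEK293 T-REx D2 cells: compound pre-addition 180 s, EC20 dopamine, 180 s more.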
Numbers without * were called inactive; ? = inconclusive; · = not tested or not shown; ! = not active in a repeat. This is a sample that favours compounds with a hit; in the whole collection about 2.4% have one here.

SMILES | D2 ag-1 | D2 ag-2 | D2 antag | D2 PAM-1 | D2 PAM-2
COc1cc(F)ccc1-c1cc(C(=O)Nc2cc(OC)c(OC)c(OC)c2)[nH]n1 | · | 8 | · | -5 | ·
CCN(CC)S(=O)(=O)c1ccc(NC2CCN(Cc3ccccc3)CC2)nc1 | 0 | -1 | 36* | -7 | 17
CCOc1ccc(C(=O)NCCn2cc(SCC(=O)NCCc3ccc(OC)c(OC)c3)c3ccccc32)cc1 | 0 | · | · | · | 4
COc1ccc(-c2noc(CCC(=O)NCCCN3CCC(Cc4ccccc4)CC3)n2)cc1 | · | 0 | · | -40 | ·
Cc1cc(C)c(/C=C(\C#N)C(N)=S)c(C)c1 | 4 | -4 | 84* | -15 | -3
CCCn1cnc2c(oc3ccccc32)c1=O | 0 | -3 | -3 | -3 | 2
CCN1CCN(S(=O)(=O)c2ccc(Cl)c(C(=O)NC(C)(C)C)c2)CC1 | 5 | -5 | 30* | -3 | -9
CCOc1cc(/C=N/Nc2nc(-c3cccc(S(=O)(=O)N4CCCC4)c3)cs2)ccc1O | -1 | ? | -5 | 119* | 5
CCc1nn(C(C)C(=O)NCCN2CCN(c3cccc(C)c3C)CC2)c(=O)c2cc3occc3n12 (configuration not stated) | 3 | 1 | 52* | -28 | -28
CCOc1ccc(C(=O)NCc2nc(-c3ccc(Cl)cc3)no2)cc1OCC | 0 | · | · | · | -3
CC(=O)C1=C(c2ccccc2)N(C(C)=O)n2c(nnc2C2CCCCC2)S1 | 0 | · | · | · | 4
CCN(CC(=O)Nc1c(F)cccc1F)C(=O)c1ccc(N2CCOCC2)c([N+](=O)[O-])c1 | 0 | -3 | -12 | -17 | -4
Cc1cc(C)c(C(=O)c2ccc(C(=O)NC(C)(C)C)cc2)c(C)c1 | 0 | -1 | 40* | -2 | 0
O=C(N/N=C/c1ccc(N2CCCC2)c([N+](=O)[O-])c1)c1cccnc1 | 1 | -1 | 41* | -4 | -17
CC(=O)c1ccc(N2CCN(S(=O)(=O)c3ccc(-c4coc(C)n4)cc3)CC2)cc1 | 1 | · | · | · | -7
O=c1[nH]cc(NCc2ccccc2)c(=O)[nH]1 | · | 0 | · | -10 | ·
Cc1cccc(N(C)S(=O)(=O)c2ccc3c(c2)C(C)(C)C(=O)N3C)c1 | -1 | 4 | 41* | -1 | 3
COc1cccc(NC(=O)c2cc(CN3CCOCC3)on2)c1 | -1 | · | · | · | 10
CC(NC(=O)Cc1ccc(F)cc1)C(c1cccs1)N1CCN(C)CC1 (configuration not stated) | 0 | -1 | -1 | 3 | 50*
COc1cccc(CNC(=O)NCc2noc3ccc(C)cc23)c1 | 0 | · | · | · | 4
Cc1ccc(NC(=O)c2nc[nH]c2C(=O)N2CCc3ccccc3C2)cc1 | 0 | -3 | 63* | -21 | -25
COc1ccc(N2CCN(CCCNC(=O)c3cc4sccc4n3C)CC2)cc1 | 38* | 4 | 40* | -22 | -27
Cc1cc(C)n(CCCNC(=O)C(C)(C)Oc2ccc(Cl)cc2)n1 | 0 | 0 | 31* | -13 | 6
COc1cccc(C(=O)Nc2c(C(=O)N3CCN(c4ccc(F)cc4)CC3)oc3ccccc23)c1 | 1 | · | · | · | -6
CC1=C(C#N)C(=O)NC(=O)/C1=C/c1ccc(-c2ccc(S(N)(=O)=O)cc2)o1 | 1 | 10 | 9 | 29 | 37*
SMILES | D2 ag-1 | D2 ag-2 | D2 antag | D2 PAM-1 | D2 PAM-2
CC1(C)CC(=O)c2sc(NS(=O)(=O)c3ccccc3)nc2C1 | 0 | 0 | -6 | -10 | 8
CC(=O)c1ccc(NC(=O)C2(c3ccccc3)CCOCC2)cc1 | 0 | 0 | 2 | -21 | -1
CN(C)/C=N/c1cc(=O)[nH]c(=O)n1CC1CC1 | 1 | -1 | -9 | -7 | -1
O=C1c2cccc3c([N+](=O)[O-])ccc(c23)C(=O)N1c1ccccn1 | 1 | ? | 17 | ? | 11
CN1CCN(S(=O)(=O)c2ccc(SCCOc3ccccc3)nc2)CC1 | -1 | -3 | 9 | -8 | -2
O=C(C1COc2ccccc2O1)N1CCCC1 (configuration not stated) | 1 | -3 | -6 | -8 | -3
CCN1C(=S)SC(=O)C1=C1C=C(C)OC(C)=C1 | 2 | -1 | 57* | -1 | 4
Cc1sc2ncnc(SCC(=O)Nc3nc(-c4ccc(F)c(F)c4)cs3)c2c1C | 0 | 4 | 5 | 0 | 5
CCCc1nnc(SCC(=O)N(CC)CC)n1CC1CCCO1 (configuration not stated) | 0 | 1 | -8 | 0 | 0
Cc1ccc(NC(=O)CCNS(=O)(=O)c2cccc3nonc23)cc1 | 0 | -3 | 31* | -5 | 26
C=C(C)CSc1nc2c(c(=O)[nH]c(=O)n2C)n1CCC(C)C | -1 | -2 | -4 | -3 | 34*
CN1CCc2nc(SCCOc3ccccc3)c(C#N)cc2C1 | 0 | -3 | 31* | -23 | ·
O=C(CC1SC(N2CCOCC2)=NC1=O)Nc1ccccc1Cl (configuration not stated) | -1 | 0 | 40* | -7 | -25
CCOC(=O)Cc1csc(NC(=O)CN2CCN(CC)CC2)n1 | 0 | 2 | -5 | -5 | -1
CC(C)(C)c1ccc(OCc2nc(-c3ccccn3)no2)c(Br)c1 | 0 | 0 | 38* | -21 | 7
CN=c1scc(-c2ccccc2F)n1/N=C/c1ccc[nH]1 | 0 | -4 | 1 | -10 | -9
CCC(=O)N1CCc2cc(OC)c(OC)cc2C1COc1ccccc1OC (configuration not stated) | 0 | -2 | 7 | -3 | 38*!
CN(C1=NC(=O)C(CC(=O)Nc2ccc(Br)cc2)S1)c1ccc(O)cc1 (configuration not stated) | 0 | 0 | 40* | -24 | -24
CC(=O)Oc1ccccc1C1C[C@]2(C)CC(=O)NC2N1C(C)=O (some centres not stated) | -1 | -3 | -13 | -1 | -1
CCOc1ccc(-n2c(=O)c3c(C)c(C)sc3n(Cc3cc(=O)n4cc(Cl)ccc4n3)c2=O)cc1 | 0 | · | · | · | 14
O=C1C2CCCCN2C(=O)N1CCCCN1CCN(c2cccc(C(F)(F)F)c2)CC1 (configuration not stated) | · | -1 | · | -3 | ·
O=C(CSC1=NS(=O)(=O)c2cc(F)ccc2N1)NCCc1ccccc1 | 36* | -5 | 24 | -19 | -6
